Several values for one entry are separate records, joined by “and”; a condition that tells them apart may be missing. Equal values may be shown once. Results filed as inconclusive are left out. Where a call stands in place of a potency, no number is given. Activity calls are given as the source filed them. The call rests on the fitted dose curve; in most records, active means well fitted inhibition curve with a large enough effect; inconclusive means small, poorly fitted or top-dose-only effect; inactive means no such curve, though single readings can be large or run the other way.
Assay: qHTS screen for inhibitors of ELG1-dependent DNA repair in human embryonic kidney (HEK293T) cells expressing luciferase-tagged ELG1: MMS Viability Assay for probe SAR
Details: HEK293T ELG1-luc + MMS viability, CellTiter-Glo, 16 h; series mostly up to 46.1 µM
Description: Cancer cells divide rapidly compared to normal cells in the body. During cell division, cancer cells need to duplicate their genome by DNA replication. The failure of genome duplication leads to cancer cells' death. Therefore, inhibitors of DNA replication could specifically kill cancer cells. Based on this concept, many chemotherapeutic agents were developed and have been used to treat cancer patients. However, there are a limited number of agents available in the clinical setting, and some of those that do exist have low efficacy and severe side effects. Therefore, if we can find the compounds that effectively block DNA replication either by directly damaging DNA or by inhibiting other cellular mechanisms, the options for cancer treatment will be broadened. With this in mind, we developed a quantitative high-throughput ELG1-luciferase reporter gene assay. Small molecules that specifically block ELG1 function in response to DNA damage can be identified by monitoring the suppression of luciferase activity. Since ELG1 defines a pathway for repairing DNA damage, agents blocking ELG1 function can be used to sensitize cancer cells to chemotherapeutic agents whose mechanism of action involves the induction of DNA damage. Cytotoxicity of the active compounds in the ELG1 qHTS assay with MMS stimulation (AID 493125) was assessed using the CellTiter-Glo Luminescent Cell Viability Assay kit (Promega, USA). CellTiter-Glo measures the intracellular ATP present in metabolically active cells using Ultra-Glo as the luciferase to detect ATP levels. In brief, the luciferase in the buffer catalyzes the oxidation of luciferin to oxyluciferin and light which is dependent on ATP. […] DMSO and wells with media alone were used as positive and negative controls, respectively. Inactivity to this assay is the desirable outcome. NIH Molecular Libraries Probe Production Network [MLPCN] NIH Chemical Genomics Center [NCGC] MLPCN Grant: R03 MH092164 Assay Provider: Kyungjae Myung, NHGRI, NIH
ELG1-luc HEK293T cells will be seeded in 1536-well plates at a density of 2,000 cells/well. Approximately 5 hours after plating, compounds will be added to the plate by pin tool transfer and MMS will be added by FRD dispenser (final concentration of MMS = 10 µM). 16 hours following the addition of the compounds, cell viability will be measured using CellTiter Glo.
In the case of Fc1ccc(Nc2nc(-c3ccncc3Cl)nc3ccccc23)cc1F, the Potency is reported as “inactive”. In the case of Fc1cc(Nc2nc(-c3ccncc3)nc3ccccc23)ccc1-c1ccnc(C(F)(F)F)c1, the Potency is reported as “inactive”. With O=c1cc(-c2nc(Nc3ccc(F)c(F)c3)c3ccccc3n2)cc[nH]1 the Potency was “inactive”. For COc1ccc(Nc2nc(-c3ccncc3)nc3ccccc23)cc1F, the Potency was “inactive”. In the case of Fc1cc(Nc2nc(-c3ccncc3)nc3ccccc23)ccc1-c1ccncc1, the Potency is reported as “inactive”. In the case of Fc1cc(Nc2nc(-c3ccncc3)nc3ccccc23)ccc1-c1cccc(OC(F)(F)F)c1, the Potency is reported as 18.7 µM (active). With Fc1cc(Nc2nc(-c3ccncc3)nc3ccccc23)ccc1OCC(F)(F)F the Potency was “inactive”. For Fc1cc(Nc2nc(-c3ccncc3)nc3ccccc23)ccc1-n1cncn1, the Potency was “inactive”. In the case of Fc1cc(Nc2nc(-c3ccncc3)nc3ccccc23)ccc1-c1cccc(OC(F)F)c1, the Potency is reported as “inactive”. For Fc1cc(Nc2nc(-c3ccncc3)nc3ccccc23)ccc1-c1ccc2[nH]ncc2c1, the Potency was “inactive”. For Fc1cc(Nc2nc(-c3ccncc3)nc3ccccc23)ccc1C(F)(F)F, the Potency was 7.43 µM (active) and 16.6 µM (active). For COc1ccc(-c2ccc(Nc3nc(-c4ccncc4)nc4ccccc34)cc2F)cc1F, the Potency was “inactive”. For CCOC(=O)c1ccc2c(c1)c(C(C)=O)c(C)n2-c1ccc(OC)cc1, the Potency was “inactive”. With Cc1nc2ccc(Nc3nc(-c4ccncc4)nc4ccccc34)cc2s1 the Potency was “inactive”. For Fc1ccc(Nc2nc(-c3ccnc(N4CCCCC4)c3)nc3ccccc23)cc1F, the Potency was “inactive”. With Oc1ccc(Nc2nc(-c3ccncc3)nc3ccccc23)cc1F the Potency was “inactive”. With Fc1ccc(Nc2nc(-c3ccncc3)nc3ccccc23)cc1F the Potency was “inactive”. For Fc1cccc(-c2ccc(Nc3nc(-c4ccncc4)nc4ccccc34)cc2F)c1, the Potency was “inactive”. With COc1cc(Nc2nc(-c3ccncc3)nc3ccccc23)ccc1F the Potency was 23.5 µM (active) and 20.9 µM (active). With Nc1cc(-c2nc(Nc3ccc(F)c(F)c3)c3ccccc3n2)ccn1 the Potency was “inactive”. For COc1cc(Nc2nc(-c3ccncc3)nc3ccccc23)ccc1N1CCN(C)CC1, the Potency was “inactive”. For Fc1cccc(Nc2nc(-c3ccncc3)nc3ccccc23)c1, the Potency was “inactive”. With Fc1ccc(-c2nc(-c3ccncc3)nc3ccccc23)cc1F the Potency was “inactive”. For Fc1ccc(-c2ccc(Nc3nc(-c4ccncc4)nc4ccccc34)cc2F)c(F)c1, the Potency was 7.43 µM (active). For COc1ccc(-n2c(C)c(C(C)=O)c3ccccc32)cc1, the Potency was “inactive”. In the case of CN1CCN(c2ccc(Nc3nc(-c4ccncc4)nc4ccccc34)cc2F)CC1, the Potency is reported as “inactive”. For Cc1cc(-c2nc(Nc3ccc(F)c(F)c3)c3ccccc3n2)cc(C)n1, the Potency was “inactive”. For COc1cc(-c2nc(Nc3ccc(F)c(F)c3)c3ccccc3n2)cc(OC)n1, the Potency was “inactive”. In the case of COc1cc(-c2nc(Nc3ccc(F)c(F)c3)c3ccccc3n2)c(F)cn1, the Potency is reported as 23.5 µM (active). With Fc1cc(Nc2nc(-c3ccncc3)nc3ccccc23)ccc1-c1cccnc1 the Potency was “inactive”. With CSc1ccccc1-c1ccc(Nc2nc(-c3ccncc3)nc3ccccc23)cc1F the Potency was “inactive”. For Fc1ccc(Nc2nc(-c3ccnc(C(F)(F)F)c3)nc3ccccc23)cc1F, the Potency was 20.9 µM (active). In the case of COC(=O)c1ccc(Nc2nc(-c3ccncc3)nc3ccccc23)cc1OC, the Potency is reported as “inactive”. With COc1cnccc1-c1nc(Nc2ccc(F)c(F)c2)c2ccccc2n1 the Potency was 16.6 µM (active). With Fc1cc(Nc2nc(-c3ccncc3)nc3ccccc23)ccc1-c1ccc(F)c(F)c1F the Potency was “inactive”. In the case of COc1nccc(-c2nc(Nc3ccc(F)c(F)c3)c3ccccc3n2)c1Cl, the Potency is reported as “inactive”. In the case of Fc1cc(Nc2nc(-c3ccncc3)nc3ccccc23)ccc1-c1cc(F)c(F)c(F)c1, the Potency is reported as “inactive”. With Fc1ccc(-c2ccc(Nc3nc(-c4ccncc4)nc4ccccc34)cc2F)c(Cl)c1 the Potency was 18.7 µM (active). In the case of Fc1cc(Nc2nc(-c3ccncc3)nc3ccccc23)ccc1-c1cn[nH]c1, the Potency is reported as “inactive”. For Cc1cc(-c2nc(Nc3ccc(F)c(F)c3)c3ccccc3n2)ccn1, the Potency was “inactive”.

Source: PubChem BioAssay AID686922 (National Center for Advancing Translational Sciences (NCATS), 2013)
